This note sets out measurements from ChEMBL document CHEMBL1157539, “Thousands of chemical starting points for antimalarial lead identification” (Nature, 2010).

Whole data set: some 13,000 compounds, median “IFI” near 4, cut for the highest 2% near 17. This is one part of a sample in which the highest values are shown more often than they occur.

The nature of this experiment: GSK_TCMDC: Inhibition Frequency Index (IFI). The number of non-kinase HTS assays where a compound showed > 50 % inhibition, expressed as a percentage of the number of such assays in which the compound was tested. In kind it is functional.
Turning to `COc1cc2nccc(Nc3ccc(OCc4ccc(NC(C)=O)cc4)cc3)c2cc1OC`, the IFI was determined as 5.84%. The same measure for `c1ccc2cc(CNCCCN3CCN(CCCNCc4ccc5ccccc5c4)CC3)ccc2c1`: 11.7%; for `Cn1c(=O)c2cc(C(=O)NCCCN3CCCCCC3)sc2c2ccccc21`: 3.23%.

`Cc1ccc(Nc2cc(C)nn2-c2nc(C)cc(O)n2)cc1` came in with an IFI of 12.3%. The same measure for `CN(C)c1nc(NCc2ccccc2)nc(N/N=C/c2cc([N+](=O)[O-])ccc2O)n1`: 6.16%; for `CCC(C)(C)c1ccc(S(=O)(=O)Nc2ccc(Cl)c(OCCN3CCCCC3)c2)cc1`: 43.1%; for `COc1cc(Cc2cnc(N)nc2N)cc(CC(C)O)c1O` (centres undefined): 0%. The same measure for `O=C(/C=C/c1ccc(Cl)c(Cl)c1)NCCCCCCN1CCCN(C(=O)Nc2ccc(Cl)c(C(F)(F)F)c2)CC1`: 11.3%. The same measure for `COc1cccc2c(NN=Cc3cccc(F)c3)ccnc12`: 2.99%. `CC(C)CNCc1cccc(-c2ccc(CN(CCCN3CCN(C)CC3)C(=O)/C=C/c3ccccc3)cc2)c1` returned an IFI of 5.15%.

`Cc1nc(-c2cccc(Nc3nccc(NCC(O)c4ccccc4C(F)(F)F)n3)c2)cs1` (centres undefined) yielded an IFI of 22.8%. Compound `COc1ccc(CCNc2nc(NCc3ccccc3)c3cc(OC)c(OC)cc3n2)cc1OC` displayed an IFI of 5.84%. The same measure for `COc1ccc(NCCCNc2ccnc3ccccc23)cc1`: 17.5%; for `FC(F)(F)c1ccc2[nH]c(-c3ccc(-c4cccc(CNCc5ccccc5)c4)cc3)nc2c1`: 12.5%. Consider `O=C(NC1CCN(Cc2ccsc2)CC1)c1ccc(-c2cccc(C(F)(F)F)c2)s1`, for which the IFI worked out at 16.7%.

With `Cc1cc(F)ccc1Nc1nc(N(C)c2ccccc2)c2cc(OCCCN(C)C)ccc2n1`, the IFI came to 10.8%. On to `Nc1nccc2ccc(-c3ccsc3)cc12`, for which the IFI was 10.1%. The same measure for `COc1ccc(NC(=O)Nc2ccc(Nc3nc(C)cc(N4CCCC4)n3)cc2)cc1`: 11.8%. The same measure for `O=C(Nc1ccc(C(=O)Nc2ccc(C3=NCCN3)cc2)cc1)Nc1ccc(C2=NCCN2)cc1`: 5.84%; for `Cc1cccc(-c2cccc(CNc3nc(NCCc4ccc(O)cc4)nc(N4CCNCC4)n3)c2)c1`: 12.7%; for `COc1ccc(C(c2ccc(N(C)C)cc2)c2ccc(N(C)C)cc2)cc1`: 18.2%. `c1cc(CN2CCCCC2)cc(-c2ccc(-c3nc4ccccc4[nH]3)s2)c1` returned an IFI of 2.86%. The same measure for `CCCCN(C(=O)c1ccccc1C)c1nnc(-c2ccccc2C)s1`: 2.56%. The same measure for `O=S(=O)(c1c(Cl)cc(Cl)cc1Cl)N1CCCCC(c2ccc(C(F)(F)F)cc2)=N1`: 1.5%; for `Cc1cc(N[C@@H](Cc2ccccc2)C(=O)NCCOc2ccccc2)nc(NCC2CCCCC2)n1`: 16.7%. In turn, `Cc1cc(=O)[nH]c(-n2nc(C)cc2NC(=O)CC(c2ccccc2)c2ccccc2)n1` registered an IFI of 10.4%. The same measure for `OC(CNc1ccnc(Nc2ccc(Cl)cc2)n1)c1cccc(C(F)(F)F)c1` (centres undefined): 16.3%. As for `O=S(=O)(NCCN1CCCC1)c1ccc(-c2cccc(CNCc3ccsc3)c2)s1`, the figure is 6.9%; as for `NC(=O)c1cccc(C(=O)Nc2cccc(-c3ccc(-c4nc5cc(C(F)(F)F)ccc5[nH]4)cc3)c2)c1`, 6.67%.

As to `Cc1cc(=NN=Cc2ccc(Cl)cc2)c2cccc(C)c2[nH]1`, the IFI amounted to 1.45%.

For the compound `COc1cc(NCCCCCNc2cc(Cl)nc3ccccc23)nc2ccccc12`, the IFI is 15.8%. The same measure for `N#Cc1cccc(Nc2nccc(NCC(O)c3ccc(C(F)(F)F)cc3)n2)c1` (centres undefined): 20.4%. As for `Cc1ccc2c(c1)c(C1CCN(C(=O)c3ccc([N+](=O)[O-])o3)CC1)cn2C`, the figure is 4.35%. As for `CC(C)CNCc1ccc(-c2cccc(CNc3ccc4ncccc4c3)c2)cc1`, the figure is 8.51%. `Cc1cc(N[C@@H](Cc2ccccc2)C(=O)NC2CCCC2)nc(NCc2ccccc2C)n1` gave an IFI of 4.88%. For the compound `OC(CNc1ccnc(Nc2cccc(CCN3CCOCC3)c2)n1)c1ccccc1` (centres undefined), the IFI worked out at 9.28%. As for `Cc1[nH]c(C)c(-c2ccc(OCc3cccc(C(F)(F)F)c3)nc2)c(=O)c1Br`, the figure is 13.8%; as for `O=C1CCCN1CCCNCc1cccc(-c2cccc(-c3nc4cc(F)ccc4[nH]3)c2)c1`, 4.85%; as for `CC(C)COc1ccc(Cl)cc1Cc1ccc(-c2nc3ccc(F)cc3[nH]2)o1`, 15.5%.

Turning to `CC(C)COc1ccc2ccccc2c1CNCCCCCCNCc1c(OCC(C)C)ccc2ccccc12`, the IFI came to 22.9%. The same measure for `CN1CCN(Cc2ccc(-c3ccc4ncnc(Nc5ccc(OCc6ccccc6)cc5)c4c3)o2)CC1`: 6.98%; for `CN(C)c1ccc(CN2CCC(NC(=O)c3ccc(-c4ccc(N(C)C)cc4)s3)CC2)cc1`: 15.5%. The same measure for `COc1cc(NCC(C)CNCc2cn(Cc3ccccc3)c3ccccc23)nc2ccccc12` (centres undefined): 7.19%; for `NCC1CCCN1Cc1cccc(-c2ccc(-c3nc4ccccc4[nH]3)s2)c1` (centres undefined): 0.97%. The same measure for `CN(C)c1ccc(CN2CCC(NC(=O)c3ccc(-c4cccc(F)c4)s3)CC2)cc1`: 10.5%; for `CC(Cc1ccc(OCCN2CCN(c3ccccc3)CC2)cc1)NCC(O)c1cccc(Cl)c1F` (centres undefined): 12%. Compound `COc1ccc2c(c1CCNCCCCNCCc1c(OC)ccc3c1CCCC3)CCCC2` had an IFI of 18.3%. As for `CC(C)C[C@H](Nc1ccnc(NCC2CCCCC2)n1)C(=O)NCCOc1ccccc1`, the figure is 13%; as for `CC(C)(C)c1ccc(C(=O)NC2CCC(CCN3CCc4ccc(S(C)(=O)=O)cc4CC3)CC2)cc1C(F)(F)F` (centres undefined), 21.6%. The same measure for `CCCCCOc1ccc(C(O)C(CCC(CN2CCCCCC2)C(O)c2ccc(OCCCCC)cc2)CN2CCCCCC2)cc1` (centres undefined): 12.9%; for `c1cc(-c2ccc(CNC3CCOCC3)cc2)cc(-c2nc3ccccc3[nH]2)c1`: 0.97%; for `COc1ccc(CNC2CCN(C)CC2)cc1-c1cccc(S(=O)(=O)NCc2ccccc2)c1`: 11%. As for `Cc1cccc(NC(=O)NCc2ccccc2)n1`, the figure is 0.78%; as for `CCn1c(-c2nonc2N)nc2c(-c3cccc(NC(=O)Nc4cccc(OC)c4)c3)ncc(OCCCN)c21`, 15.6%; as for `COc1ccc(N(c2nc(-c3cc(Cl)ccc3Cl)cs2)C2CCNC2)cc1` (centres undefined), 20%. As for `CN/C(=N\O)NCCN(C)C`, the IFI is 1.43%.

Compound `Cc1cccc2nc(-c3cccc(-c4cccc(NC(=O)C(C)CN(C)C)c4)c3)[nH]c12` (centres undefined) came in with an IFI of 3.6%.

Compound `O=C(Nc1cccc([N+](=O)[O-])c1)Nc1cccc(C(F)(F)F)c1` yielded an IFI of 12.4%. The same measure for `C=CCOC(=O)N1CCC(CNCc2ccc(-c3ccc(-c4nc5ccccc5[nH]4)s3)cc2)C1` (centres undefined): 11%; for `O=c1c2ccc(F)cc2sn1-c1ccc(Cl)cc1`: 23.9%.

`CC(C)C[C@H](NC(=O)c1cc2ccccc2s1)C(=O)N[C@H]1CCN(Cc2ccc(I)c(OC3CCN(C)C3)c2)C1` (some centres undefined) showed an IFI of 16.7%. The same measure for `O=C(Nc1ccc(CCNCc2ccccc2)cc1)Nc1ccc(OC(F)(F)F)cc1`: 0.72%; for `O=C(Nc1ccc(CN2CCOCC2)cc1)c1ccc(-c2ccc(Cl)cc2)o1`: 2.78%; for `O=C(Nc1ccc(OC(F)(F)F)cc1)Nc1ccc([N+](=O)[O-])cc1`: 20.1%.
